Assay results taken from PubChem BioAssay AID1851 (National Center for Advancing Translational Sciences (NCATS), 2009).
Several values for one entry are separate records, joined by “and”; a condition that tells them apart may be missing. Equal entries are not always repeated. About 5,100 (32%) of roughly 16,000 compounds were called active. Inconclusive results (about 25%) are left out. Calls follow the shape of the dose curve; as a rule, active = well fitted curve in the direction sought with a large enough effect; inconclusive = small, poorly fitted or top-dose-only effect, or effect the other way; inactive = no such curve, though single readings can be large or run the other way. This is one part of the list.

These compounds were tested against Cytochrome P450 3A4 (Homo sapiens) (UniProt P08684) (assay: Cytochrome panel assay with activity outcomes). Details: recombinant CYP, pro-luciferin dealkylation, luminescence, p450-cyp3a4; series mostly up to 57.1 µM.
% is scaled to controls: 0 for no effect and ±100 for the full control effect.

Chain of Cytochrome P450 3A4 (Homo sapiens) (P08684 whole entry, looked up): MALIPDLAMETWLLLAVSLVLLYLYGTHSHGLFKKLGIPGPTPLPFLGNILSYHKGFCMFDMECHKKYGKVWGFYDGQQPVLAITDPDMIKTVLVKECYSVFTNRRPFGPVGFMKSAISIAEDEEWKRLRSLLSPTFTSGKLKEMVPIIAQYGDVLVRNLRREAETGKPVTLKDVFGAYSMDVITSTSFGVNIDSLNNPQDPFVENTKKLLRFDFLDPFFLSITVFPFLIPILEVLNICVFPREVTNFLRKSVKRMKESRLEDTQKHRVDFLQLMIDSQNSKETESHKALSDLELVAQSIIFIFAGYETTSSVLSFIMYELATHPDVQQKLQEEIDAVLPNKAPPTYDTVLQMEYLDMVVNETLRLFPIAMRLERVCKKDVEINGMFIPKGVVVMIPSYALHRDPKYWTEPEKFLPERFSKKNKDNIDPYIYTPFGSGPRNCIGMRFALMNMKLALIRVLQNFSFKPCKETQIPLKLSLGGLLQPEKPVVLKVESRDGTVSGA

Row | SMILES | activity, negative = inhibition | AC50
1 | COC(=O)Nc1ccc2[nH]cc(CCNC(C)=O)c2c1 | – | inactive
2 | Cc1c(C(=O)O)nc(/C=C\C(=O)O)[nH]c1=O | -3.36% [at 11.4 µM] (inactive) | –
3 | CN(Cc1ccco1)c1ncncc1-c1ccccc1C(F)(F)F | – | 1.26 µM (active)
4 | CC(C)CNC(=O)CCCc1c[nH]c2ccccc12 | 14.6% [at 2.29 µM] (inactive) | –
5 | CC1CSc2nc3sc4c(c3c(=O)n21)CCCC4 (stereo not given) | – | 12.6 µM (active)
6 | O[C@H](CNc1ccccn1)c1ccccc1 | -27.1% [at 11.4 µM] (inactive) | –
7 | CCC(C)(C)NC(=O)c1ccc2c(c1)N(CC(=O)OC)C(=O)C(C)(C)O2 | – | inactive
8 | FC(F)(F)c1ccccc1-c1nc(NCCN2CCOCC2)c2ccccc2n1 | – | 7.94 µM (active)
9 | COc1cccc([C@H]2Oc3ccc(OC)cc3/C(=N\O[C@@H](C)c3cn([C@H](CO)Cc4ccccc4)nn3)[C@@H]2O)c1 | – | 3.16 µM (active) and 3.98 µM (active)
10 | COC(=O)CSc1nnc(C)n1-c1cccc(OC)c1 | – | inactive
11 | Cc1cccc(C)c1OC[C@H](C)N | – | inactive
12 | COc1cccc(/C=N/NC(=O)c2cc(-c3cccn3C)n[nH]2)c1 | -9.54% [at 2.29 µM] (inactive) | –
13 | C/C(CCC(=O)OC[C@@H]1O[C@H](C#Cc2ccccc2)C=C[C@@H]1Oc1ccc(C)cc1)=N/O[C@@H](C)CN1CCCc2nc(C)c(C)cc21 | – | 3.98 µM (active)
14 | O=C(COc1ccc(Cl)cc1Cl)N/N=C/CCc1ccccc1 | – | 11.2 µM (active)
15 | C[C@H]1/C=C\CC(=O)OC[C@H](C)C(=O)N2CCC[C@@H]2C(=O)OC1 | -17.6% [at 11.4 µM] (inactive) | –
16 | CC1=NN(c2ccc(F)cc2)C(=O)C1C(c1cccc(O)c1)c1c(C)[nH]n(-c2ccc(F)cc2)c1=O (stereo not given) | 2.16% [at 2.29 µM] (inactive) | –
17 | COc1cc(/C=N\Nc2ccc([N+](=O)[O-])cc2)ccc1OCC(=O)Nc1ccc(C)c(C)c1 | – | 3.98 µM (active)
18 | CC(C)CNc1nc(N)[nH]c(=O)c1NC=O | -1.52% [at 11.4 µM] (inactive) | –
19 | COc1ccccc1-c1nc(NCc2cccs2)c2ccccc2n1 | – | 12.6 µM (active)
20 | CC(=O)c1cn(CC(=O)Nc2c(C)cccc2C)c2ccccc12 | – | 11.2 µM (active)
21 | CCOC(=O)N1CCN(S(=O)(=O)c2ccc3[nH]cc(C(=O)O)c(=O)c3c2)CC1 | – | inactive
22 | NC(=O)c1nn(-c2ccccc2)c(=O)cc1O | – | inactive
23 | Cc1cccc(CNc2ccnc(-c3cccnc3)n2)c1 | – | 0.501 µM (active)
24 | COc1cc(Cl)c(CC(=O)c2c[nH]c3ccccc23)cc1OC | – | 2.51 µM (active)
25 | COc1cccc(C(=O)N(Cc2ccccc2)Cc2cc3cc4c(cc3[nH]c2=O)OCCO4)c1 | – | 3.98 µM (active)
